# Measurements taken from the supplement of paper PMC6609913.
# Counter-ions that a name gives are not always drawn. ± gives the standard deviation of the averaged measurements. Over roughly 1,300 compounds, “normalised cell viability” has its median near 1; the lowest 2% begin near 0.15. Only a selection was taken, and the lowest values are over-represented in it overall.
# Tested on: V-C8 + BRCA2 (BRCA2-proficient hamster cells)
# Experiment: normalised cell viability (fraction of plate median); higher = more viable cells (less toxic)
# Conditions: 5 µM
# Summary of the method: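 Library drugs, held as 10 mM stocks in DMSO, were diluted to 5 μM in 100 μl medium and added to 96-well plates of V-C8 hamster cells, either lacking BRCA2 or with BRCA2 restored, 24 h after seeding. Plates ran for 3 days (screen 1) or 6 days (screen 2), alongside solvent-only wells. Viability came from a resazurin readout, median-plate normalised, as the mean of triplicate wells.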
SMILES,normalised cell viability (treatment time: 3 days),normalised cell viability (treatment time: 6 days)
CCN(CC)C(=O)/C(C#N)=C/c1cc(O)c(O)c([N+](=O)[O-])c1 [Entacapone],0.944 ± 0.013,1.03 ± 0.03
COc1ccc(C(=O)CC(=O)c2ccc(C(C)(C)C)cc2)cc1 [Avobenzone],1.02 ± 0.057,1.04 ± 0.12
CCCCCCCCNC(C)C(O)c1ccc(SC(C)C)cc1 (stereo unspecified) [Suloctidil],0.653 ± 0.045,0.743 ± 0.068
NCCc1c[nH]cn1 [Histamine dihydrochloride],0.994 ± 0.016,0.991 ± 0.064
COc1cc([C@@H]2c3cc4c(cc3[C@@H](O[C@@H]3O[C@@H]5CO[C@@H](C)O[C@H]5[C@H](O)[C@H]3O)[C@H]3COC(=O)[C@H]23)OCO4)cc(OC)c1O [Etoposide],0.141 ± 0.0097,0.15 ± 0.017
CS(=O)(=O)c1ccc([C@@H](O)[C@@H](CO)NC(=O)C(Cl)Cl)cc1 [Thiamphenicol],0.9701 ± 0.0087,0.927 ± 0.02
"CC(C)NCC(O)c1ccc(O)c(O)c1 (single isomer, unassigned; (+)) [(+)-Isoproterenol (+)-bitartrate salt]",1 ± 0.048,1.05 ± 0.07
CC(C)COCC(CN(Cc1ccccc1)c1ccccc1)N1CCCC1 (stereo unspecified) [Bepridil hydrochloride],0.938 ± 0.069,0.828 ± 0.035
CCC1NC(=O)c2cc(S(N)(=O)=O)c(Cl)cc2N1 (stereo unspecified) [Quinethazone],0.989 ± 0.058,0.989 ± 0.073
Nc1ccc(C(=O)O)c(O)c1 [4-aminosalicylic acid],0.944 ± 0.086,1.03 ± 0.043
Nc1ccc(/N=N/c2ccccc2)c(N)n1 [Phenazopyridine hydrochloride],1.02 ± 0.039,1.04 ± 0.035
CS(=O)(=O)c1ccc(C2=C(c3ccccc3)C(=O)OC2)cc1 [Rofecoxib],1 ± 0.039,1.02 ± 0.06
CO/N=C(\C(=O)N[C@@H]1C(=O)N2C(C(=O)O)=C(C[N+]3(C)CCCC3)CS[C@H]12)c1csc(N)n1 [Cefepime hydrochloride],0.933 ± 0.092,0.888 ± 0.098
CC(=O)[C@@]12O[C@](C)(c3ccccc3)O[C@@H]1C[C@H]1[C@@H]3CCC4=CC(=O)CC[C@]4(C)[C@H]3CC[C@@]12C [Algestone acetophenide],0.968 ± 0.025,1.07 ± 0.1
"CC(C)NCC(O)c1cc(O)cc(O)c1 (stereo unspecified) [Metaproterenol sulfate, orciprenaline sulfate]",1.03 ± 0.023,1.04 ± 0.02
CC(=O)OCC(=O)[C@@]1(O)[C@H](C)C[C@H]2[C@@H]3CCC4=CC(=O)C=C[C@]4(C)[C@@]3(F)[C@@H](O)C[C@@]21C [Dexamethasone acetate],1.08 ± 0.057,1.02 ± 0.056
CN(C)CCN(Cc1cccs1)c1ccccn1 [Methapyrilene hydrochloride],1.12 ± 0.021,1.04 ± 0.042
Clc1ccc(C(c2ccccc2Cl)C(Cl)Cl)cc1 (stereo unspecified) [Mitotane],1.02 ± 0.035,1.01 ± 0.076
